# Measurements published in PMC7862700, “An all-to-all approach to the identification of sequence-specific readers for epigenetic DNA modifications on cytosine”.
# Key:
# Assay in all cases: DAPPL (digital affinity profiling via proximity ligation, sequencing); 10 mM Tris-HCl pH 7.5, 50 mM NaCl, 1 mM DTT, 4% glycerol, room temperature, 30 min; GST-TFs on glutathione beads, 16-mer random dsDNA library, 0.1% formaldehyde crosslink after washing; high values mean tight binding
# Settings in all cases: protein: recombinant; tags: N-terminal GST; dsDNA, one strand shown
# FLI1 = target: T1, FLI1 (Homo sapiens, UniProt Q01543 1-452)
# T1 sequence: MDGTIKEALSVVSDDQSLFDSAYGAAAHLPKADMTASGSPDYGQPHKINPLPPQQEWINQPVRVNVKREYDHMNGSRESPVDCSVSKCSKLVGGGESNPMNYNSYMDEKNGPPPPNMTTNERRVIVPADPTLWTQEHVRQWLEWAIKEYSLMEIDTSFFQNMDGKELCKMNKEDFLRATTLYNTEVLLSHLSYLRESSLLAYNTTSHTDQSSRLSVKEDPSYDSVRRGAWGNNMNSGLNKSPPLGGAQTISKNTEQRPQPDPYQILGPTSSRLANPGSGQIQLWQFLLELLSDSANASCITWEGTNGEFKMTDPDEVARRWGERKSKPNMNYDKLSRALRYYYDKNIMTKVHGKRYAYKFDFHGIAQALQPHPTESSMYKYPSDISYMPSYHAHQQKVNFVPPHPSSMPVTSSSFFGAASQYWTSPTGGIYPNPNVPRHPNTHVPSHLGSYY
# Summary of the method: (§1)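 The binding signal reported is, for every hexamer, its read frequency for a factor over its read frequency for the tag-only sample. Reads came from pools of yeast-expressed, GST-fused human transcription factors on glutathione beads, barcoded with DNA and mixed with that sample, which were incubated with 200 nmole of a random double-stranded 16-mer DNA library in Tris/NaCl/DTT/glycerol buffer at room temperature for 30 min. After washing, the pools were crosslinked with 0.1% formaldehyde, proximity-ligated with BsaI/T4 ligase for 1 h at 37 °C, PCR-amplified and sequenced on an Illumina NextSeq500.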
# ELK1 = target: T2, ELK1 (Homo sapiens, UniProt P19419 1-428)
# T2 sequence: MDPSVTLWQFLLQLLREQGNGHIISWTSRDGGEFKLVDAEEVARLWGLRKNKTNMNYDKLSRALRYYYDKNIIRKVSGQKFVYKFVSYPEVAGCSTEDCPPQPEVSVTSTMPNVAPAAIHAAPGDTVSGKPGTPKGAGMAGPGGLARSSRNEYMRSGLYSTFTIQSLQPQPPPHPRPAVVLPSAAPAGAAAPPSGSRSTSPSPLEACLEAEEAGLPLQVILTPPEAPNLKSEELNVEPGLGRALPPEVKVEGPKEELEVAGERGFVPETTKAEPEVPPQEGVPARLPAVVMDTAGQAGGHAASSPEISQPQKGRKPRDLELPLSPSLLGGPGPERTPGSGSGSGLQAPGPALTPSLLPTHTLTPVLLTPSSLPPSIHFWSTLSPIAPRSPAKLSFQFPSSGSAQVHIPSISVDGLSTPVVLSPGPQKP
# Summary of the method: as §1
# GABPA = target: T3, GABPA (Homo sapiens, UniProt Q06546 1-454)
# T3 sequence: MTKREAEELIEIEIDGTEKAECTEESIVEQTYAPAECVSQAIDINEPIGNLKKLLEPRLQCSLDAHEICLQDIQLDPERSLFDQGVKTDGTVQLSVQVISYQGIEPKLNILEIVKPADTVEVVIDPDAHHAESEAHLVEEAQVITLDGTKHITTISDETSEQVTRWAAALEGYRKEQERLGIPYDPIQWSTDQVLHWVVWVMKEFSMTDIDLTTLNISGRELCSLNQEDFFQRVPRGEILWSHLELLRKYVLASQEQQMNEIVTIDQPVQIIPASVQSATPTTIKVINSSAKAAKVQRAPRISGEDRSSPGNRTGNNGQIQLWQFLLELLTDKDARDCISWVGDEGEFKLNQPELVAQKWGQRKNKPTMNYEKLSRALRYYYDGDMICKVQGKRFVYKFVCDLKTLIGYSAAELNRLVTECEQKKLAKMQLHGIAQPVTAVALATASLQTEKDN
# Summary of the method: as §1
# ERG = target: T4, ERG (Homo sapiens, UniProt P11308 1-479)
# T4 sequence: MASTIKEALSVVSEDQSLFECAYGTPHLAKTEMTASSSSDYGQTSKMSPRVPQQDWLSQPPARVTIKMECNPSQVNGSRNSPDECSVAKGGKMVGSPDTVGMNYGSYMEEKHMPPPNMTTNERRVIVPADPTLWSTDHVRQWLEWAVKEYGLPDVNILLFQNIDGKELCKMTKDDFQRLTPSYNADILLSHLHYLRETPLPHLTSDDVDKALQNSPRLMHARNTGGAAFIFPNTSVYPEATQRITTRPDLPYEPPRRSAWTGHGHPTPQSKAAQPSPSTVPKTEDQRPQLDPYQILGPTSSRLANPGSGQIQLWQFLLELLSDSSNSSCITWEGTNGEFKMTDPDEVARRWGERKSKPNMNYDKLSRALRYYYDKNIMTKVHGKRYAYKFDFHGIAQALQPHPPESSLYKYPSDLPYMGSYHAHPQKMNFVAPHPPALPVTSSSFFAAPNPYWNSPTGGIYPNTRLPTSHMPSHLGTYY
# Summary of the method: as §1
# ELF1 = ELF1 (Homo sapiens, UniProt P32519 1-619)
# Summary of the method: as §1
# EHF = target: T5, EHF (Homo sapiens, UniProt Q9NZC4 1-300)
# T5 sequence: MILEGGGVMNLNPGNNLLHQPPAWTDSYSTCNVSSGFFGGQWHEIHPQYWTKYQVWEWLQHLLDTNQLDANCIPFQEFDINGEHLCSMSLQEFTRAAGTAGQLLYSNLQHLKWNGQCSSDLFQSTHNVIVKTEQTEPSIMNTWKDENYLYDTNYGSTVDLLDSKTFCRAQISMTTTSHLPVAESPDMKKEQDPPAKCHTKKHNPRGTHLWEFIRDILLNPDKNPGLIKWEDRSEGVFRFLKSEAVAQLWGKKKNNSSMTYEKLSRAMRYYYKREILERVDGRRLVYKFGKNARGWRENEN
# Summary of the method: as §1
# SPI1 = SPI1 (Homo sapiens, UniProt P17947 1-270)
# Summary of the method: as §1
# SPIB = SPIB (Homo sapiens, UniProt Q01892 1-262)
# Summary of the method: as §1
# ELK3 = target: T6, ELK3 (Homo sapiens, UniProt P41970 1-407)
# T6 sequence: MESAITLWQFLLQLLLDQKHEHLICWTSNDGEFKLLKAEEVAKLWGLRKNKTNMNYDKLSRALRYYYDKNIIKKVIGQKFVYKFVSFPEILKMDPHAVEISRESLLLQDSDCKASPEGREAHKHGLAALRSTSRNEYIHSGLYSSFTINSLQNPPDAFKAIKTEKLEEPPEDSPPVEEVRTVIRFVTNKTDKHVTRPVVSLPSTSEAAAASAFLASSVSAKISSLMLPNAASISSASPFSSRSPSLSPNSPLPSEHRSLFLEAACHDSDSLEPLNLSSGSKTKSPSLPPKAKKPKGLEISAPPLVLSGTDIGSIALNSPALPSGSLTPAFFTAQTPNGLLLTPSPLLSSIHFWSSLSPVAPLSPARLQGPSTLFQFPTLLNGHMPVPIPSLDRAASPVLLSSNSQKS
# Summary of the method: as §1
# ELF1, sequence (P32519 whole entry): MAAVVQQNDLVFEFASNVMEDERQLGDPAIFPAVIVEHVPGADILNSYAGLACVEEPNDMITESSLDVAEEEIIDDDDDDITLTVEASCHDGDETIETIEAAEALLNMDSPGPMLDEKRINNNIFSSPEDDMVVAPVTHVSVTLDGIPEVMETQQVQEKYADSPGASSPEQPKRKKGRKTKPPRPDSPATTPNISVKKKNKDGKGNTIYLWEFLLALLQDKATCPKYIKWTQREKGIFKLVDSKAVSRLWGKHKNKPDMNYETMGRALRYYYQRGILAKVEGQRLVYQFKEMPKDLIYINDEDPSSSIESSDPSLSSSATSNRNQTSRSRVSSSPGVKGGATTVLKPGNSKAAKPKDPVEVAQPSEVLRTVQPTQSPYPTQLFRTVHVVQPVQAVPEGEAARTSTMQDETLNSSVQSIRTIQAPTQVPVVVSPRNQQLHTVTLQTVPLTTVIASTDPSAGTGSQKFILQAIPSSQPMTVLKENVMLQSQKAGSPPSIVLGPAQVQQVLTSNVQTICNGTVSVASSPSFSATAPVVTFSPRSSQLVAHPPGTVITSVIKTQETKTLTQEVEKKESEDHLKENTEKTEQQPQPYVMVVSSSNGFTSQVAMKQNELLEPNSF
# SPIB, sequence (Q01892 whole entry): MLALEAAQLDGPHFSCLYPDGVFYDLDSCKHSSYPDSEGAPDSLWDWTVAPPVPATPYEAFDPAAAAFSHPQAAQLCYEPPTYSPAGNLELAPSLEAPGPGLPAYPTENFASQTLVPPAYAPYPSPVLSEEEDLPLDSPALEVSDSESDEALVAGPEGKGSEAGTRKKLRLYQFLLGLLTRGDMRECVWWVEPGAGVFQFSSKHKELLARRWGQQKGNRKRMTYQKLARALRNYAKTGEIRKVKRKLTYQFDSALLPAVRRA
Sequence,binding signal (FLI1),binding signal (ELK1),binding signal (GABPA),binding signal (ERG),binding signal (ELF1),binding signal (EHF),binding signal (SPI1),binding signal (SPIB),binding signal (ELK3)
TAACAT,"1.41 fold enrichment (6-mer frequency, TF over GST control)","1.26 fold enrichment (6-mer frequency, TF over GST control)","1.3 fold enrichment (6-mer frequency, TF over GST control)","1.36 fold enrichment (6-mer frequency, TF over GST control)","1.35 fold enrichment (6-mer frequency, TF over GST control)","1.28 fold enrichment (6-mer frequency, TF over GST control)","1.32 fold enrichment (6-mer frequency, TF over GST control)","1.27 fold enrichment (6-mer frequency, TF over GST control)","1.28 fold enrichment (6-mer frequency, TF over GST control)"
GCTATT,"1.33 fold enrichment (6-mer frequency, TF over GST control)","1.34 fold enrichment (6-mer frequency, TF over GST control)","1.36 fold enrichment (6-mer frequency, TF over GST control)","1.3 fold enrichment (6-mer frequency, TF over GST control)","1.26 fold enrichment (6-mer frequency, TF over GST control)","1.39 fold enrichment (6-mer frequency, TF over GST control)","1.3 fold enrichment (6-mer frequency, TF over GST control)","1.28 fold enrichment (6-mer frequency, TF over GST control)","1.39 fold enrichment (6-mer frequency, TF over GST control)"
TCTTGG,"1.44 fold enrichment (6-mer frequency, TF over GST control)","1.35 fold enrichment (6-mer frequency, TF over GST control)","1.52 fold enrichment (6-mer frequency, TF over GST control)","1.38 fold enrichment (6-mer frequency, TF over GST control)","1.28 fold enrichment (6-mer frequency, TF over GST control)","1.48 fold enrichment (6-mer frequency, TF over GST control)","1.35 fold enrichment (6-mer frequency, TF over GST control)","1.4 fold enrichment (6-mer frequency, TF over GST control)","1.4 fold enrichment (6-mer frequency, TF over GST control)"
TCCTAA,"1.63 fold enrichment (6-mer frequency, TF over GST control)","1.34 fold enrichment (6-mer frequency, TF over GST control)","1.41 fold enrichment (6-mer frequency, TF over GST control)","1.58 fold enrichment (6-mer frequency, TF over GST control)","1.49 fold enrichment (6-mer frequency, TF over GST control)","1.27 fold enrichment (6-mer frequency, TF over GST control)","1.43 fold enrichment (6-mer frequency, TF over GST control)","1.49 fold enrichment (6-mer frequency, TF over GST control)","1.43 fold enrichment (6-mer frequency, TF over GST control)"
ATTCTG,"1.35 fold enrichment (6-mer frequency, TF over GST control)","1.23 fold enrichment (6-mer frequency, TF over GST control)","1.33 fold enrichment (6-mer frequency, TF over GST control)","1.21 fold enrichment (6-mer frequency, TF over GST control)","1.26 fold enrichment (6-mer frequency, TF over GST control)","1.34 fold enrichment (6-mer frequency, TF over GST control)","1.27 fold enrichment (6-mer frequency, TF over GST control)","1.15 fold enrichment (6-mer frequency, TF over GST control)","1.37 fold enrichment (6-mer frequency, TF over GST control)"
TCCTTG,"1.25 fold enrichment (6-mer frequency, TF over GST control)","1.31 fold enrichment (6-mer frequency, TF over GST control)","1.25 fold enrichment (6-mer frequency, TF over GST control)","1.35 fold enrichment (6-mer frequency, TF over GST control)","1.25 fold enrichment (6-mer frequency, TF over GST control)","1.32 fold enrichment (6-mer frequency, TF over GST control)","1.31 fold enrichment (6-mer frequency, TF over GST control)","1.41 fold enrichment (6-mer frequency, TF over GST control)","1.29 fold enrichment (6-mer frequency, TF over GST control)"
TTCTTC,"1.92 fold enrichment (6-mer frequency, TF over GST control)","1.87 fold enrichment (6-mer frequency, TF over GST control)","1.79 fold enrichment (6-mer frequency, TF over GST control)","1.87 fold enrichment (6-mer frequency, TF over GST control)","1.85 fold enrichment (6-mer frequency, TF over GST control)","1.75 fold enrichment (6-mer frequency, TF over GST control)","1.8 fold enrichment (6-mer frequency, TF over GST control)","1.9 fold enrichment (6-mer frequency, TF over GST control)","2.25 fold enrichment (6-mer frequency, TF over GST control)"
CACGAT,"1.4 fold enrichment (6-mer frequency, TF over GST control)","1.26 fold enrichment (6-mer frequency, TF over GST control)","1.33 fold enrichment (6-mer frequency, TF over GST control)","1.24 fold enrichment (6-mer frequency, TF over GST control)","1.27 fold enrichment (6-mer frequency, TF over GST control)","1.32 fold enrichment (6-mer frequency, TF over GST control)","1.27 fold enrichment (6-mer frequency, TF over GST control)","1.32 fold enrichment (6-mer frequency, TF over GST control)","1.25 fold enrichment (6-mer frequency, TF over GST control)"
